The list is not random: actives were taken first. Their share in the collection is about 4.9%.
MPTP block = permeability transition pore inhibition; isolated mouse mitochondria, Ca2+ swelling absorbance, 30 min; inhibition, % at 10 µM; 360,000 tested, 1.4% active; AID 602449;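 active means inhibition of 50% or more, scaled per plate between neutral and stimulator controls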;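 further: 0% = DMSO wells given calcium and 100% = 1 mM EGTA wells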
HSP90 inh = inhibitors of HSP90 luciferase refolding in rabbit reticulocyte lysate | AID 1789 | inhibition, % at 5.6 µM | 290,000 tested, 0.91% active | luciferase refolding luminescence, 3 h;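 active means inhibition above the screen-wide mean plus 3 SD, computed separately per campaign, cut at about 16% in these data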;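 further: 0% = DMSO wells and 100% = 60 µM geldanamycin wells; inhibitors lower the luminescence because luciferase stays unfolded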
dFosB act = mouse delta FosB homodimer activation | purified delta FosB, TAMRA-CDK5 oligo fluorescence polarization; percent of positive-control signal above neutral wells | 340,000 tested, 0.99% active | activation, % at 25 µM | P13346;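 active means mean activation above about 17%, with every replicate also reaching it, limit read from the data, passing the limit was not always enough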
Target sequence (P13346 whole entry, looked up): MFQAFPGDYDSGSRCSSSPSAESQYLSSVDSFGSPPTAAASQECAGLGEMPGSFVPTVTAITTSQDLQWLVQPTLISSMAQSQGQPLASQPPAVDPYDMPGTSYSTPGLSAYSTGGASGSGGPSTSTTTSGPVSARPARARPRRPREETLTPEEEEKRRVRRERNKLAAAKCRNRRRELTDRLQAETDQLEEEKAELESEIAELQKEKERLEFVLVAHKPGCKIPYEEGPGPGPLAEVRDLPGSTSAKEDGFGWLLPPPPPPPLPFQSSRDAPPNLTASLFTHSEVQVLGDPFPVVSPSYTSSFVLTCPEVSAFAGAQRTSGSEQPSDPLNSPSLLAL
HSF1 inhib = HSF1 inhibition | NIH3T3-HGL HSE-luciferase, MG132-induced, luminescence 8 h; hits give low values | activity change, negative = inhibition, % at 7.5 µM (by protocol) | 300,000 tested, 0.77% active;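 active means more than half of replicate wells show activity change below -50%, luminescence cut by over half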;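 further: luciferase reports HSF-1 transcriptional activity via heat shock element; 0% = median of DMSO wells and -100% = zero luminescence signal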
HSF-1 act = increases HSF-1 driven luciferase reporter signal. NIH3T3-HGL HSF-1 luciferase reporter, MG132, 8 h; 100% = twice DMSO control signal. activation, % at 9 µM. 300,000 tested, 1.7% active. AID 504408;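 active means mean replicate activation of at least 50% with a set share of replicates each reaching 50%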;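 further: 0% = median of the neutral control wells and 100% = twice that signal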
Platelet DG rel = platelet dense granule release activity; inhibition, %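 (compounds screened at 7.5 µM in platelet-rich plasma)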; 300,000 tested, 0.22% active; human platelet-rich plasma, SFLLRN dense granule ATP release, luminescence; AID 1663;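 active means mean replicate score, as percent of positive control, at or above 50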
* marks the source's active call; other numbers are inactive results; / = no result shown.

SMILES | MPTP block | HSP90 inh | dFosB act | HSF1 inhib | HSF-1 act | Platelet DG rel
CC(C)NC(=O)C(c1ccc(F)cc1)N(C(=O)CCC(=O)Nc1ccccn1)c1cccc(F)c1 (stereo not given) | 0.2 | -4.6 | -9.2 | -0.7 | -17.5 | 7.5
Cc1cccc(C(=O)NC2C(=O)NNC2c2ccc(Cl)cc2)c1 (stereo not given) | 1.3 | 10.3 | 5.4 | 36.8 | 34.6 | 6.6
COc1ccc(C2=NOC(C(=O)Nc3c(C)n(C)n(-c4ccccc4)c3=O)C2)cc1OC (stereo not given) | -2.2 | -0.6 | 1.3 | -73.4* | -79.5 | -0.8
S=C(NCc1ccco1)N1CCN(c2cccc(Cl)c2)CC1 | 0.0 | -2.1 | -4.2 | 44.3 | 54.2* | 2.4
COc1ccccc1OCC(=O)NCCSCc1ccccc1Cl | 0.3 | 0.3 | 1.7 | 15.7 | 27.5 | -10.3
Cc1ccc(C(=O)Cc2cc3ccccc3oc2=O)c(C)c1 | -0.4 | 7.5 | 2.6 | 58.6 | 85.5* | 12.5
CN(c1ccccc1C(=O)Nc1cccc(Br)c1)S(=O)(=O)c1ccccc1 | 0.3 | -1.6 | -4.2 | 4.8 | 16.8 | 6.4
Cc1ccc(SCC(=O)Nc2cccc(-c3nnc(-c4ccco4)o3)c2)cc1 | 0.6 | 1.8 | -25.5 | 26.5 | 41.4 | 23.2
CC(=O)c1ccc(Oc2ccc(C(C)=O)cc2)cc1 | -1.1 | -1.7 | -8.5 | 9.2 | 56.0* | 3.9
COCCNC(=O)CCc1nnc(C2(c3ccc(Cl)cc3)CCC2)o1 | 1.1 | -1.7 | -3.4 | -56.1* | -65.3 | 2.9
O=C(NCCCCNC(=O)c1ccc(Cl)s1)c1ccc(Cl)s1 | 1.7 | -0.6 | -0.5 | 0.5 | -3.0 | 15.2
COc1ccc(NC(=O)CN(C)Cc2cccs2)cc1Cl | 1.2 | 0.8 | -5.6 | 6.6 | -2.0 | -0.7
CCCCNc1nccnc1-c1cccc(C=O)c1 | -1.1 | / | / | / | / | /
CN(C)CCCNc1c2c(nc3ccccc13)CCC2 | 0.2 | 0.1 | 20.3* | -3.4 | 18.7 | 4.3
Cc1ccc2[nH]c(=O)c(CN(CCCN(C)C)C(=O)Nc3ccc(Cl)cc3)cc2c1 | -0.5 | 1.2 | -6.8 | -9.3 | 4.5 | 5.9
Nc1nc(Cl)cc(Sc2ccc(F)cc2)n1 | 0.7 | -0.9 | 6.1 | -6.3 | -19.1 | -5.1
COc1ccccc1NC(=O)CSc1c2c(nc3ccccc13)CCC2 | 2.2 | -2.2 | -6.0 | 13.4 | 8.6 | 0.5
COc1ccc(C)cc1-n1c(SCC(=O)Nc2cccc(C(=O)O)c2)nc2ccccc2c1=O | 3.4 | 0.7 | -12.9 | 27.7 | 74.8* | -5.1
O=C1c2cccc3cccc(c23)C(=O)N1CCN1CCN(CC(O)COCc2ccc(Cl)cc2)CC1 (stereo not given) | 4.5 | -0.7 | 12.8 | 40.1 | 73.5* | 24.0
Cc1noc2ncnc(Oc3cc(Cl)ccc3Cl)c12 | -0.7 | -3.5 | 0.8 | 15.2 | 20.6 | 15.0
Cc1ccc(C(=O)NC(=C(Cl)Cl)S(=O)(=O)c2ccc(Cl)cc2)cc1 | 0.9 | 3.6 | -9.8 | 126.5 | 185.1* | -2.3
CCCCNC(=O)c1ccc(Cn2c(=S)[nH]c3c([nH]c4ccc(OC)cc43)c2=O)cc1 | 5.9 | -1.5 | -8.0 | -70.7* | -70.9 | 11.5
O=C(NCCOc1ccccc1)c1cncc(Br)c1 | 0.4 | -0.1 | -4.7 | 15.2 | 19.3 | -3.8
COc1ccc(Nc2ncnc3c2c(C)c(C)n3CCCN(C)C)cc1 | 0.6 | 7.0 | 2.7 | -54.5* | -52.3 | -2.4
CCOc1cc(C2NN=C(c3ccccc3)S2)ccc1OCc1ccccc1Cl (stereo not given) | 1.3 | -4.5 | 2.3 | 37.5 | 53.4* | 8.3
SMILES | MPTP block | HSP90 inh | dFosB act | HSF1 inhib | HSF-1 act | Platelet DG rel
CCOC(=O)[C@]12CCCC=C1N(CCC1=CCCCC1)C(=O)[C@H](CC(=O)NCc1ccccc1)C2 | -1.6 | / | / | / | / | /
O=C1NC[C@H](CCCCN2C[C@H](Cc3ccccc3)N(CCC3CCCCC3)C(=O)C2=O)N(Cc2ccccc2)C1=O | -2.0 | / | / | / | / | /
COc1cccc(Nc2nc(-c3sc(NC(=O)CC(C)C)nc3C)cs2)c1 | -0.4 | 4.1 | -2.5 | 7.4 | 7.5 | 4.0
O=C(/C=C/Sc1ccccc1)c1ccc(Cl)cc1 | -0.5 | -3.8 | -7.4 | 122.3 | 160.7* | 1.1
Nc1c(-c2ccccc2)c(CSc2nc3ccccc3[nH]2)nn1-c1ccc(Cl)cc1 | 5.2 | 5.6 | 0.3 | 11.8 | 4.0 | 0.1
CC(Oc1ccc(Br)cc1)C(=O)Nc1ccc(S(=O)(=O)Nc2nccs2)cc1 (stereo not given) | -0.2 | -1.5 | -8.6 | 5.6 | -0.3 | 1.1
Cn1c(=O)c2c(ncn2CC(COCc2ccccc2)OCc2ccccc2)n(C)c1=O (stereo not given) | 1.6 | 2.1 | 0.4 | 0.7 | 24.3 | 5.7
COc1ccc(CNC(=O)N2CCc3ccccc3C2)cc1 | -2.3 | -1.8 | -3.8 | 6.6 | 16.1 | -5.1
[O-]/[N+](=C\C=C\c1ccccc1)c1ccccc1 | -0.2 | 1.9 | -0.3 | 24.3 | 62.3* | 18.3
NC(Cc1ccc(Cl)cc1)c1csc(NC(=O)Nc2ccccc2)n1 (stereo not given) | 6.9 | / | / | / | / | /
Cc1cccc(C)c1NC(=O)N1C(C(=O)O)CSC1C(=O)O (stereo not given) | -0.8 | 4.9 | -0.2 | -87.7* | -90.0 | 1.6
CCCCC[C@H](O)/C=C/[C@H]1C=CC(=O)[C@@H]1C/C=C\CCCC(=O)O | / | -0.4 | / | / | / | /
Cc1cccc(C)c1OCC(O)CN1CCc2ccccc2C1 (stereo not given) | -1.1 | / | -6.1 | -5.6 | 4.5 | -4.0
COc1ccc(C(=O)/C=C/c2ccc(N3CCCCC3)c([N+](=O)[O-])c2)cc1 | 1.9 | -0.3 | -7.1 | 14.8 | 24.6 | -16.9
CC1CCOC2(O1)C(=O)Nc1ccccc12 (stereo not given) | 1.8 | 2.1 | -1.6 | -6.2 | 0.3 | 11.5
CCN(CC)c1ccc(C(=O)NNC(=O)CNC(=O)c2ccco2)cc1 | -0.3 | / | -0.7 | / | / | /
OCC1(CCCc2ccccc2)CCN(C2CCSCC2)CC1 | -0.1 | -4.4 | -7.2 | 23.0 | 73.8* | 8.1
COc1ccc(C)cc1NC(=O)C(=O)NNC(=O)COc1ccc(Cl)cc1 | 2.6 | -3.5 | 9.3 | -85.1* | -87.5 | 1.4
CCOC(=O)c1nc2sc3c(c2c(=O)[nH]1)CCCC3 | -1.6 | -4.4 | -2.3 | -3.1 | 6.2 | 60.4*
COc1ccc(C2=NN(C(=O)CN3CCCC3)C(c3ccc(OC)cc3)C2)cc1 (stereo not given) | 0.1 | -0.6 | / | 32.6 | 54.5* | 2.5
CC(C)c1ccc(NC(=O)COc2ccc(F)cc2C(=O)c2cnn(-c3ccccc3)c2)cc1 | 19.7 | -1.0 | -4.9 | 33.9 | 60.4* | 0.3
CC1=C(C(=O)Nc2ccccc2C(F)(F)F)C(c2sccc2C)NC(=S)N1 (stereo not given) | -4.5 | 2.1 | -7.9 | 0.3 | 9.5 | -2.8
CCCn1c(SCc2nc3sc(C)c(C)c3c(=O)[nH]2)nc2ccccc2c1=O | 7.1 | -1.1 | -4.8 | 61.0 | 113.8* | 2.7
COc1ccc(/C(N)=N/OC(=O)CSc2ccc(C)cc2)cc1OC | 0.0 | 3.5 | -6.4 | 23.7 | 56.6* | -14.8
C/C(=N/OC(=O)c1ccc(C)cc1)c1cccs1 | -0.4 | 1.8 | -9.8 | -7.9 | -0.9 | 59.1*
Oc1ccc(Cl)cc1/C=C/c1ccc2cccc(O)c2n1 | 14.5 | 0.1 | 11.6 | 28.7 | 58.2* | 11.3
